{"source": "PubChem BioAssay (EPA / NIEHS)", "key": {"PGR (gene 5241) [1]": {"molecular_target": "PGR (gene 5241) (UniProt P06401)", "sequence (P06401 whole entry, looked up)": "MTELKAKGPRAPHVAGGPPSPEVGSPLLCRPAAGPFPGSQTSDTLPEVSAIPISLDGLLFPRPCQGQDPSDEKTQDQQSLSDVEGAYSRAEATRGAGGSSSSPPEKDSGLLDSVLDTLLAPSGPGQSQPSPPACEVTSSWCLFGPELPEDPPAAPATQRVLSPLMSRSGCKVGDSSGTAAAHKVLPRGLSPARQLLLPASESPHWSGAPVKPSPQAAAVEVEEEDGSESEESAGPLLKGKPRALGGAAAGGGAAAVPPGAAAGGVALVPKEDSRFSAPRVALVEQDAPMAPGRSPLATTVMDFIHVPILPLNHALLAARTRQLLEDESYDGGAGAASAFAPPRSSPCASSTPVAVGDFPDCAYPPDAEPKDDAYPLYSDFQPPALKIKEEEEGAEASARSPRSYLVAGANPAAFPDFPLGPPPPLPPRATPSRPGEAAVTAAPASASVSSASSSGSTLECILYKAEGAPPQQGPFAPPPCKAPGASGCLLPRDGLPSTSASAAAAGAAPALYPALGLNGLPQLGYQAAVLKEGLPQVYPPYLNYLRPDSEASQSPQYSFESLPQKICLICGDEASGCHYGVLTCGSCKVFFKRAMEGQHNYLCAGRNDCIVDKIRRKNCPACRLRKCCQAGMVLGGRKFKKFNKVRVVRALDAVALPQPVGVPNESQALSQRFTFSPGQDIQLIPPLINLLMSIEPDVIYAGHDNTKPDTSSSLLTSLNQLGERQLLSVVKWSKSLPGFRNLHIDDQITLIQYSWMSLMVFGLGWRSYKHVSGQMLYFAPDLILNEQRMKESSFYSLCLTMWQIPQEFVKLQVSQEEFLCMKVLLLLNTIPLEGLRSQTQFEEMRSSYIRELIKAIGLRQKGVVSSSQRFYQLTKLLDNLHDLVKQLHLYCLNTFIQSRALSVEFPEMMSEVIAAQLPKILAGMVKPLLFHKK", "experiment": "TOX21_PR_BLA_Followup_Antagonist_ratio: Tox21 HEK293 Progesterone Receptor (PR) Antagonism Beta-lactamase Follow-Up Assay, Ratio (AID 2283934)", "how_it_was_run": "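PR-UAS-bla HEK293T cells, 3,000/well in 2% charcoal-stripped FBS, given compound plus 1nM R5020 agonist for 16 hr at 37C. Beta-lactamase FRET substrate 2 hours, ratio cleaved/uncleaved fluorescence; viability by CellTiter-Glo in same wells.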"}, "[2]": {"experiment": "TOX21_PR_BLA_Followup_Agonist_viability: Viability Assessment in the Tox21 HEK293 Progesterone Receptor (PR) Agonism Beta-lactamase Follow-Up Assay (AID 2283935);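 note: signal loss means lower viability so actives are cytotoxic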", "how_it_was_run": "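PR-UAS-bla HEK293T cells in 2% charcoal-stripped FBS medium, plated 6 hr before compound addition, exposed 16 hr at 37C. Viability read by CellTiter-Glo ATP luminescence after 30 min at room temperature, in the same wells as the beta-lactamase readout.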"}, "[3]": {"experiment": "TOX21_PR_BLA_Followup_Antagonist_viability: Viability Assessment in the Tox21 HEK293 Progesterone Receptor (PR) Antagonism Beta-lactamase Follow-Up Assay (AID 2283936);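 note: hits lower the luminescence signal meaning cytotoxicity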", "how_it_was_run": "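PR-UAS-bla HEK293T cells (3,000/well, 2% charcoal-stripped FBS) given compound plus R5020 agonist, 16 h at 37C. CellTiter-Glo added after bla read, 30 min at room temperature; luminescence loss indicates cytotoxicity.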"}, "PGR (gene 5241) [4]": {"molecular_target": "PGR (gene 5241) (UniProt P06401)", "experiment": "TOX21_PR_LUC_Followup_Agonist: Tox21 HEK293 Progesterone Receptor (PR) Agonism Luciferase Follow-Up Assay (AID 2283937; active = hit-call score of the fitted dose curve at least 0.9, where 1 is the maximum; inactive = score below 0.9)", "how_it_was_run": "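HEK293-PR-A-luc cells, conditioned 5 days in 10% charcoal-stripped FBS medium, seeded 3,000/well for 5 h, then compound-treated 16 h at 37C. ONE-Glo luminescence read after 30 min at room temperature; gain of signal versus DMSO.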"}, "PGR (gene 5241) [5]": {"molecular_target": "PGR (gene 5241) (UniProt P06401)", "experiment": "TOX21_PR_LUC_Followup_Antagonist: Tox21 HEK293 Progesterone Receptor (PR) Antagonism Luciferase Follow-Up Assay (AID 2283938);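 note: curve fitted upward as signal gain over DMSO baseline despite antagonist label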", "how_it_was_run": "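Luciferase reporter in HEK293-PR-A-luc cells: 16 h compound treatment at 37C, ONE-Glo luminescence detection, DMSO as negative control and baseline.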"}, "[6]": {"experiment": "TOX21_PR_LUC_Followup_Agonist_viability: Viability Assessment in the Tox21 HEK293 Progesterone Receptor (PR) Agonism Luciferase Follow-Up Assay (AID 2283941);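 note: loss of signal means cytotoxicity so actives lower viability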", "how_it_was_run": "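HEK293-PR-A-luc cells, kept in 10% charcoal-stripped FBS medium, were treated with compounds for 16 h at 37C. Viability read as cellular ATP by luciferase-coupled luminescence; loss of signal indicates cytotoxicity.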"}, "[7]": {"molecular_target": "Thyroid hormone receptor alpha (Rattus norvegicus) + Thyroid hormone receptor beta (Rattus norvegicus) (UniProt P18113+P63059)", "experiment": "TOX21_TR_LUC_GH3_Antagonist_Followup: Tox21 GH3 Thyroid Hormone Receptor Antagonism Luciferase Follow-Up Assay (AID 2283942)", "how_it_was_run": "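Confirmatory qHTS, antagonist mode: T3 (1.0 nM final) + test cpd, 15 conc, 92 uM–5nM final, GH3 rat pituitary line, 24 h, 37C. Luc reporter, RLU vs DMSO.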"}, "THRA (gene 7067)": {"molecular_target": "THRA (gene 7067) (UniProt P10827)", "sequence (P10827 whole entry, looked up, the tested form may be a part)": "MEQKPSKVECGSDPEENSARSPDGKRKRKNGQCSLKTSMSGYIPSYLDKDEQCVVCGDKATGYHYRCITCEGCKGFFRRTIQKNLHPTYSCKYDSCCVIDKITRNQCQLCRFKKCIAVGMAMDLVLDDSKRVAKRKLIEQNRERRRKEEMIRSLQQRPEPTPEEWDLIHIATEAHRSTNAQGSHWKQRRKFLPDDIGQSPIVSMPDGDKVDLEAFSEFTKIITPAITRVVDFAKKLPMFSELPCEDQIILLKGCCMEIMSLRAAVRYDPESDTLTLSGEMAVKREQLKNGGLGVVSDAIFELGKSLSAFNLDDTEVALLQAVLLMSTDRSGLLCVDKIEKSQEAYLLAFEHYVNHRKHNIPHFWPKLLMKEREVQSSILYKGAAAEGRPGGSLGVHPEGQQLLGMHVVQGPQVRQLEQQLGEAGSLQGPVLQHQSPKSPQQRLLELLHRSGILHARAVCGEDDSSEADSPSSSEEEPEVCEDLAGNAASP", "experiment": "TOX21_TRA_COA_Antagonist_Followup_ratio: Tox21 Thyroid Hormone Receptor alpha Antagonism through Coactivator Recruitment Follow-Up Assay, Ratio (AID 2283953)", "how_it_was_run": "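520:495 nm emission ratio (excitation 340 nm) reports fluorescein-SRC-2 peptide recruitment to GST-TRα LBD by TR-FRET with Tb anti-GST antibody. Values were normalized to DMSO (0%) and T3 control wells (100%); loss of signal indicated antagonism.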"}, "THRB (gene 7068)": {"molecular_target": "THRB (gene 7068) (UniProt P10828)", "sequence (P10828 whole entry, looked up, the tested form may be a part)": "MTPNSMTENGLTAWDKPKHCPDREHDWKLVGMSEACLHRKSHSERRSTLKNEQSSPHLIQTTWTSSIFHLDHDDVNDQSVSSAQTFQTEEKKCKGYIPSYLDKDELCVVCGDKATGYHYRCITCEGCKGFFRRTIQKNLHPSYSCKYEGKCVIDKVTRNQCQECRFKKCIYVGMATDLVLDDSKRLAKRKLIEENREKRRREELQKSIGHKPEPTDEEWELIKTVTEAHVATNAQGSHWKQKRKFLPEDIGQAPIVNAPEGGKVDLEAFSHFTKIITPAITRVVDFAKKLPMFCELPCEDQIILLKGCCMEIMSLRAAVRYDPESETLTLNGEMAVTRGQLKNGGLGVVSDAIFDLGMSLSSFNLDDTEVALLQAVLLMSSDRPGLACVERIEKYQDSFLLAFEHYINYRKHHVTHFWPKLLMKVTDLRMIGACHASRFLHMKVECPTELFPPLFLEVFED", "experiment": "TOX21_TRB_BLA_Antagonist_Followup_ratio: Tox21 Thyroid Hormone Receptor beta Antagonism Beta-lactamase (BLA) Follow-Up Assay, Ratio (AID 2283958)", "how_it_was_run": "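HEK293T cells with a GAL4-TRb LBD fusion and UAS-bla reporter, 3,000 cells/well in phenol red-free DMEM with 2% charcoal-stripped FBS. Exposed 18 h at 37C to 11 concentrations in triplicate; CCF4 460:530 nm ratio after 2 h, DMSO-referenced.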"}, "[8]": {"experiment": "TOX21_TRB_BLA_Antagonist_Followup_viability: Viability Assessment in the Tox21 Thyroid Hormone Receptor beta Antagonism Beta-lactamase (BLA) Follow-Up Assay (AID 2283961)", "how_it_was_run": "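In the same wells as the reporter read, cell health was gauged by CellTiter-Glo ATP luminescence, with signal loss indicating reduced viability. Cells had been exposed to test compounds for 18 h.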"}, "[9]": {"experiment": "TOX21_p53_BLA_p2_viability: Viability Assessment in the Tox21 HCT-116 p53 Agonism Beta-lactamase Assay, Phase 2 (AID 2283591);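 note: actives lower the ATP signal meaning cytotoxicity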", "how_it_was_run": "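Cytotoxicity readout: CellTiter-Glo ATP luminescence, 30 min at room temperature, after the beta-lactamase read. Cells were HCT116 exposed 16 h at 37C to compounds pin-transferred at 217-fold dilution from DMSO stocks.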"}, "[10]": {"molecular_target": "Cellular tumor antigen p53 (Homo sapiens) (UniProt P04637)", "sequence (P04637 whole entry, looked up)": "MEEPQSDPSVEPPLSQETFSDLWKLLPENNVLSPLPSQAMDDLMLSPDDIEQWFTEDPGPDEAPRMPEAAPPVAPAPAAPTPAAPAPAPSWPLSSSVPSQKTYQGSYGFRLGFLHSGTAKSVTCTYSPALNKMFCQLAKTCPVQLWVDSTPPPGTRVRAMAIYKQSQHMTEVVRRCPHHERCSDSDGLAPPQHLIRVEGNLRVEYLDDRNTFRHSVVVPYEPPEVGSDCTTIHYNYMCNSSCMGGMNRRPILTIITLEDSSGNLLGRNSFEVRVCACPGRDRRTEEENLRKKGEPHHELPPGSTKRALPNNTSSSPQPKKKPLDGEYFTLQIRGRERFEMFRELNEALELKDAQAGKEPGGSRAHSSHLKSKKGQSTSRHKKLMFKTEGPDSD", "experiment": "TOX21_p53_BLA_p2_ratio: Tox21 HCT-116 p53 Agonism Beta-lactamase Assay, Ratio, Phase 2 (AID 2283592)", "how_it_was_run": "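Human colon HCT116 cells with an inducible p53 beta-lactamase reporter are exposed to test chemicals for 16 h at 37C. Reporter induction is read as the 460/530 nm emission ratio after CCF4-AM loading, normalized to DMSO.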"}, "[11]": {"experiment": "TOX21_p53_BLA_p3_viability: Viability Assessment in the Tox21 HCT-116 p53 Agonism Beta-lactamase Assay, Phase 3 (AID 2283593)", "how_it_was_run": "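Cellular ATP was quantified by CellTiter-Glo luminescence, read after 30 min at room temperature. Beforehand, HCT116 cells (4000/well) received compound 5 h post-seeding, 217-fold diluted from DMSO, then incubated 16 h at 37C.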"}, "[12]": {"molecular_target": "Cellular tumor antigen p53 (Homo sapiens) (UniProt P04637)", "experiment": "TOX21_p53_BLA_p3_ratio: Tox21 HCT-116 p53 Agonism Beta-lactamase Assay, Ratio, Phase 3 (AID 2283596)", "how_it_was_run": "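HCT116 p53-bla cells (4000/well) given compound in DMSO (217-fold dilution) after 5 h, incubated 16 h at 37C. CCF4-AM substrate 2 h at room temperature; 460/530 nm emission ratio, gain fitted against DMSO.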"}, "[13]": {"molecular_target": "Cellular tumor antigen p53 (Homo sapiens) (UniProt P04637)", "experiment": "TOX21_p53_BLA_p5_ratio: Tox21 HCT-116 p53 Agonism Beta-lactamase Assay, Ratio, Phase 5 (AID 2283599)", "how_it_was_run": "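Beta-lactamase reporter ratio (blue 460 nm over green 530 nm, 405 nm excitation) after 2 h CCF4-AM loading, in HCT-116 cells exposed 16 h at 37 C to compounds pinned at 217-fold dilution. Increases relative to DMSO baseline scored.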"}, "[14]": {"molecular_target": "Cellular tumor antigen p53 (Homo sapiens) (UniProt P04637)", "experiment": "TOX21_p53_BLA_p4_ratio: Tox21 HCT-116 p53 Agonism Beta-lactamase Assay, Ratio, Phase 4 (AID 2283601)", "how_it_was_run": "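Signal is the blue/green (460nm/530nm) ratio of cleaved versus uncleaved CCF4-AM substrate, read after 2 h substrate loading. Cells were HCT116 carrying the p53-responsive beta-lactamase reporter, dosed 16 h at 37C, 5% CO2; CellTiter-Glo measured in parallel.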"}, "[15]": {"experiment": "CCTE_Harrill_HTTr_Apoptosis_MCF7: CCTE's 6-hour Apoptosis Assessment for the High-Throughput Transcriptomics (HTTr) Platform, in MCF-7 cells cultured in DMEM + 10% fetal bovine serum, Harrill Lab (AID 2284011; active = hit-call score of the fitted dose curve at least 0.9, where 1 is the maximum; inactive = score below 0.9)", "how_it_was_run": "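Apoptosis in MCF-7 cells grown in DMEM with 10% fetal bovine serum was scored after a six hour exposure by high content imaging of caspase-3/7 activation (CellEvent Caspase 3/7 Green), with DMSO serving as negative control and baseline.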"}, "[16]": {"experiment": "CCTE_Harrill_HTTr_CellCount_MCF7: CCTE's Cell Proliferation Assessment for the High-Throughput Transcriptomics (HTTr) Platform, Harrill Lab (AID 2284012);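 note: intended direction is loss of nuclei count meaning fewer cells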", "how_it_was_run": "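MCF7 cells exposed 6 hours to an eight-point dilution series; Hoechst-stained nuclei counted by high-content imaging. Bidirectional curve fitting against DMSO baseline.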"}, "[17]": {"experiment": "TOX21_p53_BLA_p4_viability: Viability Assessment in the Tox21 HCT-116 p53 Agonism Beta-lactamase Assay, Phase 4 (AID 2283597);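 note: hits lower the luminescence signal meaning cytotoxicity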", "how_it_was_run": "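Luminescent ATP readout (CellTiter-Glo, 30 min, room temperature) in the same wells as the p53 bla ratio. HCT116 cells were treated for 16 h at 37C with DMSO-dissolved compounds.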"}, "[18]": {"experiment": "TOX21_p53_BLA_p5_viability: Viability Assessment in the Tox21 HCT-116 p53 Agonism Beta-lactamase Assay, Phase 5 (AID 2283600)", "how_it_was_run": "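Seeded cells (4000/well) settle 5 h before compound addition. Plates then incubate 16 h at 37C, receive FRET substrate for 2 h, and finally CellTiter-Glo, with luminescence measured after a 30 min room-temperature incubation.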"}}, "note": "Records with an inconclusive call do not appear. Activity calls are given as the source filed them. Rule for the calls, unless noted: active = hit-call score of the fitted dose curve at least 0.9, where 1 is the maximum; inconclusive = response in the unintended direction; inactive = score below 0.9.", "data": [{"smiles": "COc1ccc2c(c1OC)CN1CCc3cc4c(cc3C1C2)OCO4", "note": "(configuration not stated)", "values": [{"measurement": "AC50", "setting": "PGR (gene 5241) [1]", "value": "5.55 µM (active)"}, {"measurement": "outcome", "setting": "[2]", "value": "inactive"}, {"measurement": "outcome", "setting": "[3]", "value": "inactive"}, {"measurement": "outcome", "setting": "PGR (gene 5241) [4]", "value": "inactive"}, {"measurement": "AC50", "setting": "PGR (gene 5241) [5]", "value": "11.5 µM (active)"}, {"measurement": "outcome", "setting": "[6]", "value": "inactive"}]}, {"smiles": "O=C(N[C@@H]1N=C(c2ccccc2F)c2cccc3c2N(CC3)C1=O)c1cc2ccccc2[nH]1", "values": [{"measurement": "outcome", "setting": "[7]", "value": "inactive"}, {"measurement": "outcome", "setting": "THRA (gene 7067)", "value": "inactive"}, {"measurement": "outcome", "setting": "THRB (gene 7068)", "value": "inactive"}, {"measurement": "outcome", "setting": "[8]", "value": "inactive"}]}, {"smiles": "O=C(O)c1ccc2[nH]cc(CCCCN3CC=C(c4ccccc4)CC3)c2c1", "values": [{"measurement": "outcome", "setting": "[9]", "value": "inactive"}, {"measurement": "outcome", "setting": "[10]", "value": "inactive"}, {"measurement": "outcome", "setting": "[11]", "value": "inactive"}, {"measurement": "outcome", "setting": "[12]", "value": "inactive"}, {"measurement": "outcome", "setting": "[13]", "value": "inactive"}, {"measurement": "outcome", "setting": "[14]", "value": "inactive"}]}, {"smiles": "Cc1cccc2sc3nncn3c12", "values": [{"measurement": "outcome", "setting": "[9]", "value": "inactive"}, {"measurement": "outcome", "setting": "[10]", "value": "inactive"}, {"measurement": "outcome", "setting": "[11]", "value": "inactive"}, {"measurement": "outcome", "setting": "[12]", "value": "inactive"}, {"measurement": "outcome", "setting": "[14]", "value": "inactive"}, {"measurement": "outcome", "setting": "[15]", "value": "inactive"}, {"measurement": "outcome", "setting": "[16]", "value": "inactive"}]}, {"smiles": "COc1cccc(C(=O)CCN[C@@H](C)[C@H](O)c2ccccc2)c1", "values": [{"measurement": "outcome", "setting": "[9]", "value": "inactive"}, {"measurement": "outcome", "setting": "[10]", "value": "inactive"}, {"measurement": "outcome", "setting": "[11]", "value": "inactive"}, {"measurement": "outcome", "setting": "[17]", "value": "inactive"}, {"measurement": "outcome", "setting": "[13]", "value": "inactive"}, {"measurement": "outcome", "setting": "[18]", "value": "inactive"}, {"measurement": "outcome", "setting": "[14]", "value": "inactive"}]}, {"smiles": "CC(=O)Nc1cc([As](=O)(O)O)ccc1O", "values": [{"measurement": "outcome", "setting": "[9]", "value": "inactive"}, {"measurement": "outcome", "setting": "[10]", "value": "inactive"}, {"measurement": "outcome", "setting": "[11]", "value": "inactive"}, {"measurement": "outcome", "setting": "[12]", "value": "inactive"}, {"measurement": "outcome", "setting": "[13]", "value": "inactive"}, {"measurement": "outcome", "setting": "[14]", "value": "inactive"}]}, {"smiles": "CCOP(=S)(OCC)Oc1cc(-c2ccccc2)on1", "values": [{"measurement": "outcome", "setting": "[9]", "value": "inactive"}, {"measurement": "outcome", "setting": "[10]", "value": "inactive"}, {"measurement": "outcome", "setting": "[11]", "value": "inactive"}, {"measurement": "outcome", "setting": "[17]", "value": "inactive"}, {"measurement": "outcome", "setting": "[13]", "value": "inactive"}]}, {"smiles": "O=c1[nH]oc2c1CCNC2", "values": [{"measurement": "outcome", "setting": "[9]", "value": "inactive"}, {"measurement": "outcome", "setting": "[10]", "value": "inactive"}, {"measurement": "outcome", "setting": "[11]", "value": "inactive"}, {"measurement": "outcome", "setting": "[12]", "value": "inactive"}, {"measurement": "outcome", "setting": "[13]", "value": "inactive"}, {"measurement": "outcome", "setting": "[14]", "value": "inactive"}]}]}
